We go through 78 compounds from PubChem BioAssay AID1443 (Sanford-Burnham Center for Chemical Genomics, 2008).

Each structure is given as a SMILES string. In all, about 220,000 compounds went through this assay and about 880 (0.4%) were called active. Many of the other results were omitted from the sample, so actives are more common in it than they were. Unmarked numbers belong to inactive results.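 The calls were made as follows: active = cell killing above 50% in the first pass at 4 µM, then a duplicate retest at 5 µM averaging 50% or more; inactive = the rest.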

This experiment can be described thus: compounds killing PPC-1 cancer cells with TRAIL present, primary screen, TRAIL potentiator project, ATPLite luminescence, uHTS (AID 1443).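 Also: plate controls were cells with TRAIL plus DMSO for no effect and medium-only wells lacking cells for full effect.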 The settings on record: PPC-1 cells + TRAIL, ATPLite viability luminescence, active compounds read high; at 4 µM unless noted. In general terms: ATP-based viability assays read luminescence as a measure of living cells.
Consider `CC(C)(O)C#Cc1ncc(C(F)(F)F)cc1Cl`, for which the cell killing (% activity) was 3.1%.
Take `Nc1ccccc1SC(C[N+](=O)[O-])c1ccccc1` (stereo not drawn): the cell killing (% activity) is 6.4%.
Under `O=C(Nc1ccccc1)C1CC(=O)n2c(nc3ccccc32)N1` (stereo not drawn) stands 1.1%; under `Cn1c(=NC(=O)CSCC(=O)N2CCOCC2)sc2ccccc21`, 11.5%.
With `CN1CCN(CC#CCC2(O)c3ccccc3-c3ccccc32)CC1`, the cell killing (% activity) is 1.7%.
Under `CCC/C(C)=N\Nc1nc2c(c(=O)n(C)c(=O)n2C)n1C` stands 8%; under `NS(=O)(=O)c1cccnc1Nc1cccc(Cl)c1`, 23%; under `COC(=O)c1sc(NC(=S)NC(=O)c2ccc(C)cc2)nc1C`, 27.1%.
Under `CNC(=O)NC(=O)C(OC(=O)c1cccc(S(=O)(=O)N2CCCCC2)c1)c1ccccc1` (stereo not drawn) stands 8.9%; under `Cc1cccc(C2c3[nH]c4ccccc4c3CCN2C(=O)c2cc(-c3cccn3C)n[nH]2)n1` (stereo not drawn), -11.4%; under `Cc1ccc(NC(=O)CCC(=O)N/N=C/c2ccco2)c(C)c1`, 5.1%.
Under `O=C(c1ccc(F)cc1)n1c(=S)nc2ccccn21` stands 81.3% [at 5 µM] (active).
As to `CC(=O)NC1C(Oc2ccc(C)cc2)OC2COC(c3ccco3)OC2C1O` (stereo not drawn), the cell killing (% activity) is 2.4%.
Under `COc1cc(/C=N/Nc2nn3cnnc3c3ccccc23)cc(OC)c1OC` stands 58.2% (active).
Under `CC(C(=O)Nc1ccc(F)c(F)c1F)N1CCCCCC1` (stereo not drawn) stands 30.5%.
`COc1cccc(/C=N/NC(=O)c2cccc([N+](=O)[O-])c2)c1OS(=O)(=O)c1ccc(C)cc1`: the cell killing (% activity) was -0.7%.
The result for `Cn1cnc([N+](=O)[O-])c1Sc1n[nH]c(N)n1` reads -16.4%.
As for `O=C(CSc1nnc(C2CC2)n1Cc1ccccc1)Nc1cccnc1Cl`, the cell killing (% activity) is 9.8%.
The result for `Cc1csc(SCC(=O)Nc2sccc2C#N)n1` reads 10.6%; that for `Cn1c(CC2Sc3ccccc3NC2=O)nnc1SCC(=O)c1ccc(Cl)cc1` (stereo not drawn), 5.2%; that for `COc1cc(C2C(N3C(=O)c4ccccc4C3=O)C(=O)N2c2ccc(C)c(C)c2)cc(OC)c1OC` (stereo not drawn), 0.4%.
Under `Cc1ccc(/C=N/NC(=O)CSc2ccccn2)o1` stands 28%.
The result for `COc1ccc(-c2cn3ccsc3n2)cc1` reads 46.2%; that for `COc1cccc(C(=O)n2ccc(-c3cccs3)n2)c1`, -11.4%.
As for `CCOc1ccc(/C=N/Nc2nncc(-c3ccccc3)n2)cc1OC`, the cell killing (% activity) was -7.3%.
Under `N=c1n(CCc2ccccc2)c2ccccc2n1Cc1ccccc1F` stands 53.1% (active).
The result for `CCOC(=O)c1sc2nc(C)nc(Nc3ccc(OC)c(OC)c3)c2c1C` reads -11.6%; that for `c1ccc(-c2noc(-c3cccs3)n2)nc1`, 31.1%; that for `CCN1CCC2(CC1)N=C(c1ccc(F)cc1)C(=S)N2C(=O)c1ccc(C)cc1`, 5.2%.
The result for `COc1ccc(-c2cn3cccnc3n2)cc1` reads 13.9%.
For the compound `Cc1nc2cc3c(cc2s1)OCO3`, the cell killing (% activity) is 9%.
For the compound `COc1ccc(-c2ccnc(SCC(=O)N3CCOCC3)n2)cc1`, the cell killing (% activity) was 20.6%.
Consider `O=c1oc(/C=C/c2ccccc2)nc2ccccc12`, for which the cell killing (% activity) is 53% [at 5 µM] (active).
Under `CCOC(=O)N1CCN(CC(=O)Nc2cc(C)nn2-c2nc3ccccc3s2)CC1` stands -8.9%; under `O=C(COC(=O)c1ccc(Cl)nc1)NCc1ccc2c(c1)OCO2`, -2.9%.
Under `COc1cc(SC)ccc1C(=O)Nc1cc(C)ccn1` stands 53.7% [at 5 µM] (active); under `Cc1sc2nc(COC(=O)C(NC(=O)c3ccc(Cl)cc3Cl)C(C)C)[nH]c(=O)c2c1C` (stereo not drawn), 2.9%.
The result for `Cn1c(=NC(=O)c2cnccn2)sc2ccccc21` reads 53.2% [at 5 µM] (active).
`CC1(C)COC(c2cccn2Cc2ccccc2Cl)=N1`: the cell killing (% activity) is 3.7%.
The result for `COc1ccc(NC(=O)C2=NNC(=O)CC2)cc1S(=O)(=O)N1CCCCC1` reads 2.4%; that for `O=C(Cn1c(=S)nc2ccccn21)N1CCc2ccccc2C1`, -12%; that for `Cc1ccc(-n2[nH]c(C)c(/C=N/NC(=O)c3cccc([N+](=O)[O-])c3)c2=O)cc1C`, 60.3% (active).
The result for `COC(=O)C(=Nc1ccccc1)/C(C(=O)C(=O)N(C)c1ccccc1)=C(\O)c1ccc(Cl)cc1` reads -15.5%; that for `COc1ccc(OC)c(NC(=O)N[C@H](Cc2ccccc2)C(=O)NN)c1`, -4.7%; that for `CCCCCC(O)c1cccc(OCc2ccc3ccccc3n2)c1` (stereo not drawn), 10.7%.
Under `COc1ccc(-c2noc(-c3ccc(C)cc3)n2)cc1` stands 25.4%; under `CC(C)NC(=O)NCCCCCCS(C)=O` (stereo not drawn), 20.6%.
For the compound `O=C(Nc1n[nH]c(C(F)(F)F)n1)c1cccs1`, the cell killing (% activity) was 2.7%.
The result for `COc1ccc(C(=O)Nc2ccccc2C(=O)N/N=C/c2ccc(O)c(OC)c2)cc1` reads 96.7% [at 5 µM] (active); that for `CC1(C)N=C(c2ccccn2)C(C)(C)N1O`, 22.7%.
For the compound `COc1ccc(OC)c(C(=O)c2ccc(Cl)cc2)c1`, the cell killing (% activity) is -11.3%.
The result for `CCOc1ccc(-c2ccc(SCC(=O)N3CCOCC3)nn2)cc1` reads 56.9% [at 5 µM] (active); that for `COc1ccc(-c2noc(-c3cccc(OC)c3OC)n2)cc1OC`, 18.8%.
The result for `COc1ccc(C(=O)Nc2ccccc2C(=O)N/N=C/c2ccccc2OC)cc1` reads 28.7%; that for `c1c2c(cc3sc(N4CCCCC4)nc13)OCCO2`, 65.8% (active); that for `COc1ccc(C2=NOC3(CC(=O)N(c4ccc(C)cc4)C3=O)C2)cc1` (stereo not drawn), 12.3%.
Under `Cc1cc(C)c2nc(NC(=O)c3ccc4c(c3)OCO4)sc2c1` stands 4.5%.
For `Cc1c(C2=CCN(S(=O)(=O)c3ccc(Cl)cc3)CC2)c2ccccc2n1C`, the cell killing (% activity) was 31.7%.
The result for `COc1cccc(NC(=O)CC(c2ccc(OC(C)C)cc2)c2ccccc2OC)c1` (stereo not drawn) reads 22.6%; that for `CCC(C)N1C(=S)SC(C)(C)C1N(O)C(=O)NC1CCCCC1` (stereo not drawn), 13.9%; that for `COc1ccc(C2=Nc3cc(C)ccc3OC2)cc1`, 52.1% (active).
Under `O=C(Oc1ccccc1)c1ccc2nccnc2c1` stands 25.8%.
Take `CCOC(=O)c1c(C)[nH]c(=S)c(C#N)c1-c1ccccc1`: the cell killing (% activity) was 18.1%.
The result for `O=c1c2cc(-c3ccccc3)sc2nc2n1N=C(c1cccs1)CS2` reads 30.8%; that for `COc1cccc(-c2cc(C(=O)N/N=C/c3ccc(OC)c(COC(C)=O)c3)c3ccccc3n2)c1`, 4.5%; that for `CS(=O)(=O)N(CC(=O)N/N=C/c1ccccn1)c1ccc(Oc2ccccc2)cc1`, 2.8%.
As to `O=C(CCN1C(=O)C2C3C=CC(C3)C2C1=O)Oc1ccc2ccccc2c1` (stereo not drawn), the cell killing (% activity) was 9.1%.
Under `O=c1cnnc(Nc2ccccc2)[nH]1` stands 30.6%; under `O=c1c(-c2ccccc2)cnc2n1CCS2`, -3.9%; under `CCCc1cc(=O)[nH]c(SCC(=O)N2CCN(S(=O)(=O)c3ccc(C)cc3C)CC2)n1`, -8.7%.
As to `Cc1nc2cc(NCc3cccs3)ccc2n1C`, the cell killing (% activity) was 1.5%.
The result for `O=C(NCCCN1CCN(c2ccc(F)cc2)CC1)Nc1ccc([N+](=O)[O-])cc1` reads -6.5%; that for `CCOC(=O)c1nnn2c1nc(N1CCN(c3ccccc3)CC1)c1ccccc12`, 3.6%.
Under `COC(=O)[C@H](CC(C)C)NC(=O)N1CCCCC1C` (stereo partly drawn) stands 8.6%; under `COc1ccc(C(=O)ON=C2c3ccccc3-c3ccccc32)cc1OC`, 8.6%.
The result for `O=C(CSc1nnc(-c2ccc([N+](=O)[O-])cc2)o1)Nc1ccccn1` reads 51% [at 5 µM] (active).
Turning to `COc1cc(SC)ccc1C(=O)NCCOc1ccccc1Cl`, the cell killing (% activity) was 9.8%.
For `Cc1cccc(NC(=O)C2CC(=O)OC23CCCC3)c1` (stereo not drawn), the cell killing (% activity) was -2.2%.
